Among the data in the supplement of paper PMC6555819 are PBM binding z-score values, retold here.

In the experiment the test system is VDR:RXRa (NR concentration 270 nM, RXRa partner concentration 90 nM). The experiment in a line: PBM binding z-score (relative to random genomic background probes); higher = stronger binding; sequences stand for … in GC…GCGATTGACAGCGTAGAATGAAGG
The protocol:
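Protein-binding microarray (Agilent 4x180K custom design, double-stranded 60-nt probes: 5' GC cap, 34-nt variable region, 24-nt constant primer region; full probe sequence given). Purified or IVT nuclear receptor:RXRα heterodimers (3:1 NR:RXRα, mostly 270:90 nM) or homodimers were incubated for 1 h in PBS with 2% milk and no ligand, then detected with Alexa488 antibodies. Fluorescence from o1-orientation probes (~5 replicates averaged) was converted to z-scores against 500 random hg19 background probes. Variable regions are seed direct-repeat (DR0–DR5) sites, all their single-nucleotide variants and half-site ablations.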
Sequence CCGAGTAGGTTATGGCGCATTCAGGCAACGGTGA showed a PBM binding z-score of -0.266.

In turn, AAAATGAGGTTACCAAAGATCAGGGAAACGCTTG had a PBM binding z-score of 1.94.

Turning to CCTAGCAGGCCAATGTGGGTCACTCAAGGCTTGA, the PBM binding z-score amounted to 1.02.

With TCTTGTAGATCAACAGCAGGTTAAGAAAGATCGA, the PBM binding z-score stood at 0.341.

Consider CGTCCAAGGTTAAAGGTCAGTGAAGAGATGACGG, for which the PBM binding z-score amounted to 4.69.

Sequence CGAACTAGGTCATTCAGGACAGTGAATACATTGA returned a PBM binding z-score of 4.46.

TAGCCTAGGTCATGGACCAGTATACCACGCGAAC displayed a PBM binding z-score of 2.13.

CCAGACAGGTGAAATGTAACTCAGTCTGGTACGC: the PBM binding z-score came to 0.0659.

As to CCTATTGGGCCATCAGGTCATTGATATCAACGTT, the PBM binding z-score was 2.12.

Turning to ATCGAAAGTTCGAAGGTGAGTATACCCACCCGAA, the PBM binding z-score was found to be 1.29.

For the sequence ACAGACAGGTGAATGAAGGTAACTCAGCTGGACG, the PBM binding z-score was -0.131.

In the case of ATCGAAAGGTCGACGAGGTGCGTATACACCGTTT, the PBM binding z-score was determined as 4.18.

CCAACTAGGTCAAAGGTCAAAGTCGAGCCAACCA registered a PBM binding z-score of 6.81.

Consider ACAGACAGGTGAGTGAAGTTAACTCAGCTGGACG, for which the PBM binding z-score is -0.576.

On to AGAATGAGGTTATACGTACATCAGGGAAGAAAGT, for which the PBM binding z-score worked out at 1.67.

Turning to ATCTCTAGGTAAGACTCAGTTCAGTGTAGAACGC, the PBM binding z-score is 1.02.

Sequence CTTCCAAGGTCAATGCTAGGTCAGTGAAAGCATT displayed a PBM binding z-score of 4.72.

CCAGACAGGTGAAAGGTAAATCAGTCTGGTACGC yielded a PBM binding z-score of 0.701.

As for CGAACTAGGTCACTGACAGGACAGTGAATAGTAA, the PBM binding z-score worked out at 1.77.

In turn, TCGAGTAGGATAGGGGCATTCAGAATGGCGTCGA showed a PBM binding z-score of -0.000288.

For the sequence TCATATAGGTAAAGGCTAGGTGAAAGTCCGATCT, the PBM binding z-score came out at 0.546.

In turn, CCTACTGGGCCAAAGGTCATTGTTTCCAATGCTC yielded a PBM binding z-score of 4.11.

On to ATACCAAGGTGTTCGTGAGGTCGTTGATACTAAC, for which the PBM binding z-score worked out at 2.81.

The sequence TAGCCTAGGTCATTCAGGGGCCAGGATAGAAAGC showed a PBM binding z-score of 2.94.

On to CCTAGTTGGTCAGAAGGTCACACACCGGATATGA, for which the PBM binding z-score is 3.5.

In turn, TTACCAAGGTGAAGGTCGTTGAGCCCTCTGTAGA came in with a PBM binding z-score of 1.

TCTCTGAGGACACGAAAGGTCAGAGCTCGACATC: the PBM binding z-score turned out to be 3.54.

In turn, CCTACTGGGCCATTCAGAGGCCATTGATCATATG displayed a PBM binding z-score of -0.232.

Regarding CAAACTAGGTCACAGAGGTCCAAGTCCGTGCGTA, the PBM binding z-score stood at 5.

Consider TCTCGGAGGACACGAAGGTCAGACCTTTCCAGAG, for which the PBM binding z-score was found to be 2.45.

For GGAACGAGGGCATTCGAGTTGATCGCATGGCGAT, the PBM binding z-score was determined as 3.61.

As for ATCTCTAGGTAAGACTCAGTTCCGTGAAGAACGC, the PBM binding z-score was determined as 0.121.

CCTGCGAGGTCAATGGTCAGCTAAAGCAGCTCGC: the PBM binding z-score was determined as 4.73.

The sequence CCGACTGGGCCATAAGGTTACCATAAGCCAGCCC showed a PBM binding z-score of 0.0236.

Regarding AGAACGAGGGCACGCTGATTTGATAGCAGAGTAG, the PBM binding z-score was 0.858.

Regarding CAAACTAGGTCAAAGGTCAAAGGCGAGCCAACCA, the PBM binding z-score came out at 6.82.

On to ATCTCTAAGTAAAGATAGTTCAGTGAATGCAAAT, for which the PBM binding z-score came out at 0.741.

CGAACTAGGTCAGAACAGGAGAGTGAAGGATGAT: the PBM binding z-score amounted to 0.035.

ATCGAAAGGTCGACGAGGTGTGTATACACCGTTT came in with a PBM binding z-score of 3.81.

CGAACGAGGCCATGAGTTGATAGCAAATGCCGAT had a PBM binding z-score of 0.155.
